Data from the supplement of paper PMC3334620.
In all, about 33,000 sequences were measured (“E-score (-0.5 to 0.5)”: median about -0.021, highest 2% from about 0.32 on). What follows is part of a selection rich in the highest values, with near analogues and random picks from the rest.

Biological target: T1, Zap1 (UniProt P47043)
T1 sequence: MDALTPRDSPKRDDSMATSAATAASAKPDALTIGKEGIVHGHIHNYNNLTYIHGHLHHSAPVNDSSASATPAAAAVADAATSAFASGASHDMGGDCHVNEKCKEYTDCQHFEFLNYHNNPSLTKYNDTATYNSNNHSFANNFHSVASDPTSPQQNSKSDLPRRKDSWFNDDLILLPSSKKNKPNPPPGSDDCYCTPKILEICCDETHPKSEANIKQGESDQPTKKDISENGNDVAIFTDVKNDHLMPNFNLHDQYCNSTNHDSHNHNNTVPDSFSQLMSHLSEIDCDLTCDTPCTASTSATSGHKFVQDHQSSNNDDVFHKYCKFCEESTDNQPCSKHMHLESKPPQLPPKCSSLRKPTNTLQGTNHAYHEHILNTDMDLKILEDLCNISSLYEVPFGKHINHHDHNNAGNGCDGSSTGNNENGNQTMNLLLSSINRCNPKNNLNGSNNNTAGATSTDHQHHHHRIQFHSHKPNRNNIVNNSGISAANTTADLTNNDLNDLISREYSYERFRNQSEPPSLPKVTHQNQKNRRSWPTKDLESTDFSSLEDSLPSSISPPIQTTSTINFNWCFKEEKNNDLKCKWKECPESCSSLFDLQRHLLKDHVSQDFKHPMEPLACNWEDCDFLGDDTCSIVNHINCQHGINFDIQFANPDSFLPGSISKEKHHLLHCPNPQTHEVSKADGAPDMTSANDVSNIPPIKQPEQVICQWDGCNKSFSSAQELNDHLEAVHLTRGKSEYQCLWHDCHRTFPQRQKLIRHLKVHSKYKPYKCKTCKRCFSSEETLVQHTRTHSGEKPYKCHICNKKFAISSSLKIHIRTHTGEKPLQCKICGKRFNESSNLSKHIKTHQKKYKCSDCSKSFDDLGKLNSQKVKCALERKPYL
Assay: PBM E-score (8-mer binding enrichment) (E-score (-0.5 to 0.5)); higher = stronger / more preferred TF binding
Details: protein concentration: 200 nM; construct: GST-full length
Method in brief: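 Yeast transcription factors, full-length or as DNA-binding domains, were expressed with a GST tag using PURExpress in vitro transcription/translation. At about 100-200 nM they were applied to universal all-10-mer Agilent arrays, double-stranded by primer extension on fresh or once-stripped slides. Fluorescent anti-GST detected bound protein, and masliner normalised the scans. E-scores for ungapped eight-base words, pooled with reverse complements, came from the Universal PBM Analysis Suite.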

| Sequence | PBM E-score |
| --- | --- |
| GGCCTTCA | 0.167 |
| ATGTCGCG | 0.0309 |
| AGGTCAAC | 0.118 |
| ACCCTTTC | 0.298 |
| TACCATAA | 0.367 |
| ACAAAAAT | 0.234 |
| GGGTTGTA | 0.35 |
| GATCATTA | 0.0548 |
| AGGGTACG | 0.296 |
| CCTTAGAA | 0.211 |
| AGTTAACA | 0.117 |
| GCAGCACA | -0.0816 |
| CAGTGACG | -0.0109 |
| ACTAGCTG | -0.214 |
| AGTTTGCA | -0.0409 |
| ATACCCGC | 0.314 |
| GCCCCTTA | -0.0926 |
| AGCGGTTC | 0.164 |
| GTAGGTAA | 0.199 |
| CAGGAGGG | 0.143 |
| AACCCCTG | 0.347 |
| GGCGGTCA | 0.12 |
| GGAGACGA | -0.032 |
| CAATGTTC | -0.213 |
| AAAAAGGA | 0.15 |
| ATAACCTA | 0.458 |

| Sequence | PBM E-score |
| --- | --- |
| GGTCGCGA | 0.32 |
| AGCGGTTG | 0.216 |
| GGTAACGA | 0.294 |
| CTAGGTAA | 0.0356 |
| GCCTTGAA | 0.0337 |
| CATTCTAG | -0.0521 |
| ACGCATTA | 0.12 |
| GGTTTACA | 0.17 |
| AACCCGGT | 0.249 |
| CAGGTTAG | 0.212 |
| CCCCCACC | -0.378 |
| GTAAAAGA | 0.0206 |
| ATCTAACC | 0.226 |
| AAGGTTCG | -0.0644 |
| AAAACCGT | 0.173 |
| AAATACCT | 0.128 |
| ACGTTACG | 0.0601 |
| GTGACCAC | 0.344 |
| AAACCAAA | 0.254 |
| AGAACCGG | -0.0565 |
| ACCTTGAG | 0.354 |
| CCACAAGA | 0.0787 |
| GACCTTGC | 0.133 |
| GCGGGGCC | -0.0181 |
| ATCGATTC | -0.119 |
| ATTATTTA | 0.234 |

| Sequence | PBM E-score |
| --- | --- |
| CGGAGTTC | 0.0089 |
| GACTTAGC | -0.317 |
| CTAGACTC | -0.231 |
| AACCTGTG | 0.207 |
| ACCTGAGT | 0.0343 |
| CGTTACGA | 0.121 |
| CCCCTCAA | -0.068 |
| GCTTGACC | 0.214 |
| GAGTCTTA | -0.368 |
| ACCGCGAA | 0.359 |
| GGTCCTCA | 0.0332 |
| AACCGGGT | 0.319 |
| ACGGTTAA | 0.258 |
| AACGCATT | 0.0284 |
| CACCCTAG | 0.353 |
| AGTAGCGG | -0.125 |
| CGGATTCC | -0.0353 |
| CAGCGCAG | -0.221 |
| ACCCCCAC | -0.286 |
| AATGTTAA | -0.132 |
| TCACGCAA | 0.0552 |
| GAGTTCGA | 0.0349 |
| TAGACATA | 0.0776 |
| CGGGGTCA | 0.332 |
| GTACCGCA | 0.383 |
| ATGGTTGG | -0.0414 |

| Sequence | PBM E-score |
| --- | --- |
| CGTCCATA | 0.125 |
| ATCGACCG | -0.132 |
| GTTCTTAA | 0.0134 |
| TACCTTGA | 0.337 |
| CTGGTAAC | 0.255 |
| ACCCCAAG | 0.311 |
| GCAGGTCA | 0.194 |
| ACCAGTTA | 0.206 |
| ACCCCGAA | 0.384 |
| AATTCTTG | -0.0794 |
| ACCCTATG | 0.368 |
| TAGGTTGA | 0.101 |
| ACCATTTC | 0.126 |
| AACCGCAG | 0.126 |
| GTGGTTGA | 0.0163 |
| CCGGTTAA | 0.261 |
| AAGGTAAT | 0.322 |
| ATTAACTC | 0.0519 |
| TCATGCGA | -0.00209 |
| TAGTTACA | 0.158 |
| CAAGGGTA | 0.398 |
| CATCGTTC | -0.015 |
| ACTATGAT | -0.00467 |
| ACTGAATC | -0.0382 |
| AACGGTTC | 0.107 |
| AACCTGTA | 0.324 |

| Sequence | PBM E-score |
| --- | --- |
| AACAGGGA | 0.044 |
| AACCTTTA | 0.398 |
| AACTAACC | 0.333 |
| AGTGTGAA | -0.13 |
| TTATCAAA | 0.2 |
| ATCAACAT | 0.00735 |
| CTAGCTCA | -0.147 |
| AATAACGA | -0.036 |
| CTGGTTAA | 0.225 |
| CCTCAATC | 0.158 |
| ACCACCCC | -0.00264 |
| AATAACAA | 0.0521 |
| GGGTTGCA | 0.352 |
| CTAATGCA | 0.132 |
| AGCCCTAG | -0.14 |
| AGAGCAAT | -0.181 |
| GAGCTTAA | -0.0983 |
| AAACGGAA | 0.127 |
| GAAGGTGA | 0.116 |
| ATACCTCA | 0.223 |
| ATTGACTC | 0.049 |
| ACCCCTCA | 0.267 |
| ACCAATCG | 0.0293 |
| CGGGTTAC | 0.439 |
| CGTGAGGA | -0.201 |
| CTAGGTCA | 0.117 |

| Sequence | PBM E-score |
| --- | --- |
| CCGTCCCA | -0.0821 |
| TGTAATAA | 0.133 |
| CGTCATTA | -0.145 |
| GACCCCGA | 0.244 |
| AAAAAGGT | 0.403 |
| ATACAATG | 0.0742 |
| GATCAACC | -0.0383 |
| AGACCCTG | 0.253 |
| AAACCCCA | 0.261 |
| GAGGGTAA | 0.264 |
| AAGGGTAC | 0.426 |
| CGTCATGA | 0.0742 |
| ATGGGTAG | 0.238 |
| CGCCACTC | -0.113 |
| AGCCCTAC | -0.12 |
| GAAGGGGA | -0.0649 |
| ACCCTGGA | 0.161 |
| CCACCTTA | 0.342 |
| CCACCCTC | 0.358 |
| CACGCTAG | -0.21 |
| CCGTTTGC | 0.0589 |
| CAAAACTC | 0.0001 |
| AACTTGCT | -0.17 |
| GGTTATAC | 0.461 |
| GCGGTACC | 0.418 |
| ACAAACCG | 0.027 |

| Sequence | PBM E-score |
| --- | --- |
| CTATAACA | -0.0126 |
| ACCGTAAT | 0.0558 |
| GGATACCA | 0.17 |
| CCACAAAC | 0.147 |
| AAGACCAC | 0.0451 |
| CGAGGTGA | 0.239 |
| ACCTTAAA | 0.247 |
| TCCCTCAA | 0.014 |
| GCAGGTTA | 0.335 |
| CTGACCCC | 0.12 |
| GACAACCA | 0.252 |
| GGGGTTAA | 0.403 |
| ACACAAGG | 0.132 |
| ACCCGTAC | 0.0183 |
| ACATCCAA | -0.00617 |
| CCGCGCGG | 0.332 |
| CGGGTCCC | -0.116 |
| GCGCCTAA | 0.0328 |
| CGGTTACC | 0.444 |
| GCCAGGGC | -0.128 |
| TGACCTCA | 0.333 |
| ACAAAGGT | 0.352 |
| CCATAAAA | 0.12 |
| ACCCACCC | 0.373 |
| CTGGTCAC | 0.148 |
| ACTACCCG | 0.261 |

| Sequence | PBM E-score |
| --- | --- |
| CCGTGACG | -0.0247 |
| GTGGGGTA | 0.368 |
| TAGGTTCA | 0.175 |
| AGTTATGC | 0.0469 |
| GTACCCCA | 0.35 |
| AGGGTAGC | 0.313 |
| CGGTAACG | 0.0507 |
| CACCTCTG | -0.0642 |
| GTAGGGAC | -0.0704 |
| AAAGGTAT | 0.293 |
| GTAACAAC | 0.234 |
| CGGTTAAA | 0.328 |
| ATACTCTC | -0.15 |
| GGCGACAC | -0.0969 |
| AAGGTCTC | 0.162 |
| ATGGCCAC | 0.185 |
| TGACAAAA | 0.152 |
| ACGGTACT | 0.0886 |
| GACCTTAC | 0.13 |
| AGGTACGA | -0.0106 |
| GAAATAAC | 0.221 |
| GAGACCTC | 0.0168 |
| AACCCGAA | 0.327 |
| ACCACCCT | 0.352 |
| AGCCTCTA | -0.101 |
| CCGGTACG | -0.136 |

| Sequence | PBM E-score |
| --- | --- |
| ACCTTTTA | 0.411 |
| CTTCCCAA | -0.213 |
| CGCTTTGA | 0.0708 |
| CATACCCA | 0.221 |
| ATAACCAG | 0.436 |
| GAACCCTA | 0.272 |
| CAAAGGTG | 0.0139 |
| AACAGGCG | -0.32 |
| AAAGTAGT | 0.0501 |
| AACCGGTT | 0.348 |
| AACCTTCA | 0.368 |
| GCTGGGGA | -0.0703 |
| AGAAGTAC | -0.115 |
| CACCCAAA | 0.255 |
| TACCCCTA | 0.366 |
| TGACCAAA | 0.28 |
| CTACTCGC | -0.18 |
| CTTACAAA | 0.0824 |
| AAGTTAGT | -0.0228 |
